Results published in publication PMC13083723 (Patterns, 2026).
Among all 5,400 compounds or so, about 190 (3.5%) showed an effect of 50% or more. The entries come from a sample that favours strong results as a whole.

The molecules below were run on Vero-E6 (assay: primary screen, phospholipidosis by LipidTOX staining; higher = more effect of the substance). Settings: 10 µM.
Outline: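 Drug-induced phospholipidosis detected with HCS LipidTOX Red reagent in Vero-E6 cells. Compounds tested at 10 μM, with amiodarone (10 μM) as positive control and DMSO (0.1 v/v %) as vehicle.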

Structure (SMILES) | result_ITMP
CCN(CC)CCOc1ccc2c(c1)C(=O)c1cc(OCCN(CC)CC)ccc1-2 | 57.2%
OC(CNc1ccccc1)Cn1c2ccc(Br)cc2c2cc(Br)ccc21 (stereo not shown) | -2.55%
CS(=O)(=O)c1ccc(-c2cn3ccccc3n2)cc1 | -2.12%
COC(=O)C1=C(C)NC(C)=C(C(=O)NCCCN2CCC(c3ccccc3)(c3ccccc3)CC2)C1c1ccc([N+](=O)[O-])cc1 (stereo not shown) | 60.6%
N#CN/C(=N\c1ccncc1)NCCCCCCOc1ccc(Cl)cc1 | 0.38%
Nc1ncnc2c1c(-c1cccc(OCc3ccccc3)c1)cn2C1CC(CN2CCCC2)C1 (stereo in doubt) | 41.5%
C[C@@H](O[C@H]1OCCN(Cc2nn[nH]c2CN(C)C)[C@H]1c1ccc(F)cc1)c1cc(C(F)(F)F)cc(C(F)(F)F)c1 | 71.2%
C=C1/C(=C\C=C2/CCC[C@]3(C)[C@@H]([C@H](C)CCCC(O)(C(F)(F)F)C(F)(F)F)CC[C@@H]23)C[C@@H](O)C[C@@H]1O | 0.82%
CCCCC(CC)CCC(CC(C)C)OS(=O)(=O)[O-] (stereo not shown) | -1.42%
CCCC(CCC)C(=O)[O-] | -5.85%
CC(=O)C(=O)[O-] | -8.52%
CC1(COc2ccc3c(c2)ncn3-c2ccc3cccc(N4CCC(N)CC4)c3n2)COC1 | 64.2%
CC(CC(C(N)=O)(c1ccccc1)c1ccccc1)N(C)C (stereo not shown) | -2.3%
CN[C@H](CC(C)C)C(=O)NC1C(=O)N[C@@H](CC(N)=O)C(=O)N[C@H]2C(=O)NC3C(=O)N[C@H](C(=O)N[C@@H](C(=O)O)c4cc(O)cc(O)c4-c4cc3ccc4O)[C@H](O)c3ccc(c(Cl)c3)Oc3cc2cc(c3O[C@@H]2OC(CO)[C@@H](O)[C@H](O)[C@H]2O[C@H]2C[C@](C)(N)[C@H](O)[C@H](C)O2)Oc2ccc(cc2Cl)[C@H]1O (stereo partly shown) | -7.09%
C[C@]12CCC(=O)C[C@@H]1CC[C@@H]1[C@@H]2CC[C@]2(C)C=CC[C@@H]12 | -0.52%
COc1cc(N)c(Cl)cc1C(=O)OCCCN1CCCCC1 | 0.68%
CC(N)Cc1c[nH]c2ccc(O)cc12 (stereo not shown) | -1.42%
CC(COc1ccccc1)N(CCCl)Cc1ccccc1 (stereo not shown) | 0.48%
CN[C@@H]1C[C@@H](c2ccc(Cl)c(Cl)c2)c2ccccc21 | 71.1%
O=C1NCN(c2ccccc2)C12CCN(CCCC(c1ccc(F)cc1)c1ccc(F)cc1)CC2 | 1.98%
COc1ccc(CCNCc2ccc(OCc3ccc(Cl)nc3)c(OC)c2)cc1OC | 59.3%

Structure (SMILES) | result_ITMP
CCN(CC)CC1CCN(c2ncc3ncnc(Nc4ccc(F)c(Cl)c4)c3n2)CC1 | 97%
O=S(=O)([O-])CCS | -2.99%
C[C@H](Nc1ncnc2[nH]cnc12)c1cc2ccc(F)cc2nc1-c1ccccn1 [R4A_0002240_001 / SPE_A58947127] | 4.77%
CSCC[C@H](NC(=O)[C@H](CC(C)C)NC(=O)CNC(=O)[C@H](Cc1ccccc1)NC(=O)[C@H](Cc1ccccc1)NC(=O)[C@H](CCC(N)=O)NC(=O)[C@H](CCC(N)=O)NC(=O)[C@@H]1CCCN1C(=O)[C@H](CCCCN)NC(=O)[C@@H]1CCCN1C(=O)[C@@H](N)CCCNC(=N)N)C(N)=O | -6.88%
C[C@H](CSC(=O)c1ccccc1)C(=O)N1C[C@@H](Sc2ccccc2)C[C@H]1C(=O)[O-] | -1.35%
N/C(=N\Cc1ccccc1)NC(=O)c1nc(Cl)c(N)nc1N | 17.2%
O[C@@H]1CCCC[C@H]1N1CCC(c2ccccc2)CC1 (racemic) | -4.38%
COc1ccc(C(=O)NCc2ccc(OCCN(C)C)cc2)cc1OC | 6.48%
CC(=O)OCC1=C(C(=O)[O-])N2C(=O)[C@@H](NC(=O)CSc3ccncc3)[C@H]2SC1 | -1.36%
CCCN(CCC)C(=O)C(CCC(=O)[O-])NC(=O)c1ccccc1 (stereo not shown) | -3.27%
CCCCN1CCC(CCC(=O)c2cc(Cl)c(N)cc2OC)CC1 | 5.01%
CSc1ccc2c(c1)N(CCC1CCCCN1C)c1ccccc1S2 (stereo not shown) | 68.1%
Nc1ccc(S(=O)(=O)[O-])cc1 | -6.57%
CC(C)CCC[C@@H](C)[C@H]1CC[C@H]2[C@@H]3CCC4=CC(=NO)CC[C@]4(C)[C@H]3CC[C@]12C | -0.61%
CC(C)c1ccc2c(c1)CC[C@H]1[C@](C)(CN)CCC[C@]21C | 80.5%
O=C([O-])C1=C(CSc2nnnn2CS(=O)(=O)[O-])CS[C@@H]2[C@H](NC(=O)[C@H](O)c3ccccc3)C(=O)N12 | 0.51%
COc1ccccc1C1(O)CCN(CCCn2c3ccccc3c3ccccc32)CC1 | 52.4%
C=C1C(=O)O[C@H]2[C@H]1CC/C(C)=C/CC[C@@]1(C)O[C@@H]21 [R4A_0002204_002 / SPE_K34851558] | 16.6%
COC(=O)C1=C(C)NC(C)=C(C(=O)O[C@H]2CCN(Cc3ccccc3)C2)[C@H]1c1cccc([N+](=O)[O-])c1 | 21.2%
C[C@@H](O[C@H]1OCCN(Cc2nn(P(=O)(O)O)c(=O)[nH]2)[C@H]1c1ccc(F)cc1)c1cc(C(F)(F)F)cc(C(F)(F)F)c1 | 6.28%
Clc1ccc2c(c1)C(N1CCNCC1)=Nc1ccccc1O2 | 70%

Structure (SMILES) | result_ITMP
O=S(=O)([O-])CC(S)CS (stereo not shown) | -3.17%
O=C(O)CCc1nc2ccccc2[nH]1 | -0.69%
CCCC1(CCC)CCC2(CCN(CCCN(CC)CC)C2)CC1 | 109%
C=C[C@]1(C)C[C@@H](OC(=O)CS[C@@H]2C[C@H]3CC[C@@H](C2)N3C)[C@]2(C)[C@H](C)CC[C@]3(CCC(=O)[C@H]32)[C@@H](C)[C@@H]1O | 12.9%
CNCCC=C1c2ccccc2C=Cc2ccccc21 | 42.4%
CCCNCC(O)COc1ccccc1C(=O)CCc1ccccc1 (stereo not shown) | 86.6%
CC(=O)NNC(=O)N1Cc2ccccc2Oc2ccc(Cl)cc21 | -0.36%
COc1cc(N)c(Cl)cc1C(=O)NC1CN2CCC1CC2 (stereo not shown) | -9.6%
c1cc(OCCN2CCCCC2)cc(-c2n[nH]c3ccc(-c4ncn[nH]4)cc23)c1 | -0.52%
CN1CCN(c2nc3ccccc3nc2Cl)CC1 | 5.5%
CCCC(=O)Nc1ncnc2c1ncn2C1O[C@@H]2COP(=O)([O-])O[C@H]2[C@H]1OC(=O)CCC (stereo partly shown) | -5.79%
C[C@H](/C=C/[C@H](C)C(C)(C)O)[C@H]1CC[C@H]2/C(=C/C=C3C[C@@H](O)C[C@H](O)C3)CCC[C@]12C | -0.26%
CCCCc1oc2ccccc2c1C(=O)c1cc(I)c(OCCN(CC)CC)c(I)c1 | 55.1%
C[C@]12CCC(=O)C=C1CCC1C2[C@@H](O)C[C@@]2(C)C1CC[C@]2(O)C(=O)COC(=O)CCC(=O)O (stereo partly shown) | -1.39%
CCN(CC)CCOC(=O)C1(c2ccccc2)CCCC1 | 2.32%
CN1CCC(=C2c3ccccc3Sc3ccccc32)CC1 | 44.9%
CN1CCC(=C2c3ccccc3CCc3sccc32)CC1 | 42.6%
CCOc1ccc(C(=O)OCCN(CC)CC)cc1 | 0.82%
COc1cc2ncnc(Nc3ccc(F)c(Cl)c3)c2cc1NC(=O)/C=C/CN1CCCCC1 | 19.4%
C=CCn1c(=O)n([C@@H]2O[C@H](CO)[C@@H](O)[C@H]2O)c2nc(N)nc(O)c21 | -1.06%
CN(C)CCOC1=Cc2ccccc2Sc2ccc(Cl)cc21 | 13.9%

Structure (SMILES) | result_ITMP
COc1ccc(C[C@@H](C)[C@@H](C)Cc2ccc(OC)c(OC)c2)cc1OC | 6.63%
O=c1c(-c2ccc(O)cc2)coc2c(O[C@@H]3O[C@H](CO)[C@@H](O)[C@H](O)[C@H]3O)c(O)ccc12 | -5.15%
Cc1cccn2c(=O)c(-c3nn[n-]n3)cnc12 | -2.44%
CC(C)(C)[C@]1(O)C[C@@H]2OC(=O)C[C@@]23C(=O)O[C@@H]2OC(=O)[C@H](O)C213 (stereo partly shown) | -3.55%
CC(CN(C)C)CN1c2ccccc2Sc2ccc(C#N)cc21 (stereo not shown) | 42.4%
Cc1cc(CN)cc(C)c1NC(=O)c1ccc(-c2cc(Cl)ccc2Cl)o1 | 36.2%
OC[C@@H](O)[C@@H](O)[C@@H](O)CO | -6.6%
Cc1nc2ccc(Oc3ccc(F)cc3)cc2c(=O)n1C[C@H]1CCCN(C(C)C)C1 | 56.3%
Cc1cc(Nc2ncnc3ccc(-c4ccc(CNCCS(C)(=O)=O)o4)cc23)ccc1Oc1ccn2ncnc2c1 | 48.5%
O=C([O-])P(=O)([O-])[O-] | -2.03%
CN(C(=O)Cc1ccc(Cl)c(Cl)c1)[C@H](CN1CCCC1)c1ccccc1 | 53.5%
CN1CCN(C2=Cc3ccccc3Oc3ccc(Cl)cc32)CC1 | 61.3%
CCn1c(=O)/c(=C2\Sc3ccccc3N2C)s/c1=C/c1cccc[n+]1CC | -7.97%
Cc1cccn2c(=O)c(/C=C(\C#N)c3nc4ccccc4s3)c(Oc3ccc(F)cc3)nc12 | -3.48%
CCOC(=O)C1CSC(Cc2ccc(OCc3ccc([N+](=O)[O-])cc3)cc2)N1 (stereo not shown) | -2.45%
C[C@@H]1C[C@H]2[C@@H]3CCC4=CC(=O)C=C[C@]4(C)[C@@]3(Cl)[C@@H](O)C[C@]2(C)[C@@]1(O)C(=O)CCl | 0.3%
CCN1CCN(Cc2ccc(Nc3ncc(F)c(-c4cc(F)c5nc(C)n(C(C)C)c5c4)n3)nc2)CC1 | 76.7%
COc1ccc2cc1Oc1ccc(cc1)C[C@H]1c3c(cc4c(c3Oc3cc5c(cc3OC)CCN(C)[C@@H]5C2)OCO4)CCN1C | 57%
CCc1oc2ccccc2c1C(=O)c1cc(Br)c(O)c(Br)c1 | 0.74%
